The values below come from the supplement of paper PMC10127200.

For the assay, the system named is HEPG2. The experiment in a line: Euclidean distance of Cell Painting phenotypic profile (signed KS, 77 features) to DMSO centroid (dimensionless distance); 5 or 10 uM (library dependent); higher = stronger phenotypic change vs DMSO (phenoactivity). Conditions: 48 h. The procedure, abridged: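 Phenoactivity is computed as Euclidean distance to the median vehicle profile. The profiles, drawn from 77 Harmony features scored as signed Kolmogorov-Smirnov statistics versus same-plate vehicle wells, were corrected for plate position, correlation-weighted and replicate-averaged at the top dose. Stained cells were imaged confocally at 20X (9 fields/well) after 48 h with library compounds at 10 or 5 uM, 0.1% DMSO final, in five cancer lines and a healthy fibroblast line.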
In the case of `Cc1cccc(-c2[nH]c(C(C)(C)C)nc2-c2ccc3c(c2)OCO3)n1`, the Euclidean distance was found to be 1.99.

Take `CCOC(=O)CC(=O)N1CCSC1COc1ccccc1OC` (stereo not given) [Moguisteine]: the Euclidean distance amounted to 1.08. Then `CCNC(=O)[C@@H]1CCCN1C(=O)[C@H](CCCNC(=N)N)NC(=O)[C@H](CC(C)C)NC(=O)[C@@H](CC(C)C)NC(=O)[C@H](Cc1ccc(O)cc1)NC(=O)[C@H](CO)NC(=O)[C@H](Cc1c[nH]c2ccccc12)NC(=O)[C@H](Cc1c[nH]cn1)NC(=O)[C@@H]1CCC(=O)N1` [Leuprorelin Acetate], with 0.582; and `C=C[C@]1(C)C[C@@H](OC(=O)CS[C@@H]2C[C@H]3CC[C@@H](C2)N3C)[C@]2(C)[C@H](C)CC[C@]3(CCC(=O)[C@H]32)[C@@H](C)[C@@H]1O` [Retapamulin], with 1.51.

The compound `CN(C)N(C)C(=O)[C@@]1(Cc2ccccc2)CCCN(C(=O)[C@@H](Cc2c[nH]c3ccccc23)NC(=O)C(C)(C)N)C1` [Anamorelin] had an Euclidean distance of 0.82.

Regarding `Cn1cc(-c2cnn3c(N)c(Br)c([C@@H]4CCCNC4)nc23)cn1`, the Euclidean distance was found to be 1.35. Then `CCCC(CCC)C(N)=O` [Valpromide], with 0.77; and `COc1ccc(C2CC(=O)c3c(O)cc(OC4OC(COC5OC(C)C(O)C(O)C5O)C(O)C(O)C4O)cc3O2)cc1OC` (stereo not given) [Methyl-Hesperidin], with 0.966. Then `CC1(C)S[C@@H]2[C@H](NC(=O)[C@H](N)c3ccccc3)C(=O)N2[C@H]1C(=O)OCOC(=O)[C@@H]1N2C(=O)C[C@H]2S(=O)(=O)C1(C)C` [Sultamicillin], with 0.611. For `O=c1[nH]c(=O)n([C@H]2C[C@H](O)[C@@H](CO)O2)cc1I` [Idoxuridine] the value was 1.5.
